Our source for the outcome and max response values is PubChem BioAssay (NCATS).

Records with an inconclusive call do not appear. Calls of active or inactive are those of the source. Calls follow the shape of the full dose curve.

In one test the target is Peroxisome proliferator-activated receptor delta (Homo sapiens) (UniProt Q03181). The test can be described thus: qHTS assay for small molecule agonists of peroxisome proliferator-activated receptor delta signaling (AID 588534).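 Also: 0% = DMSO basal wells and 100% = positive control agonist at 10 µM.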 The conditions noted are these: HEK293T PPARdelta-UAS-bla, beta-lactamase ratio, 18 h; series mostly up to 76.7 µM. Put shortly: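 Cell-based beta-lactamase reporter assay run in agonist mode: cells seeded and incubated 5 hrs at 37 C, compounds added and incubated 18 hrs at 37 C. CCF4 dye fluorescence read after 2 hrs at RT; EC50 and efficacy from Hill fits.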
Peroxisome proliferator-activated receptor delta (Homo sapiens), sequence (Q03181 whole entry, looked up): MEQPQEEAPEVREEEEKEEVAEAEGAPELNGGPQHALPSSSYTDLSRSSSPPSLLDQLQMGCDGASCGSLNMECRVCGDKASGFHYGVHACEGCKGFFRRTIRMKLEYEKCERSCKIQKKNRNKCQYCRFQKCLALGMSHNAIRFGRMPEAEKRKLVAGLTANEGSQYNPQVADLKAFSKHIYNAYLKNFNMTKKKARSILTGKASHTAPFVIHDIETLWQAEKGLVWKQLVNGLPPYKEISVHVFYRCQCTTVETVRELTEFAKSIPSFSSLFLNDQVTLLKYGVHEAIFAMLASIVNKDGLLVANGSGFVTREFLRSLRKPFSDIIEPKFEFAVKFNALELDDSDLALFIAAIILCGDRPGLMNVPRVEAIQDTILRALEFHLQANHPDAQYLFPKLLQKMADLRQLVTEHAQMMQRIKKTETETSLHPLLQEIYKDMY
On the technique in general: qHTS replaces the single test concentration by a dilution series.
For `CCCCCCCCCCCCCCCCCCO`, the outcome was inactive.
With `Cc1nnc(NS(=O)(=O)c2ccc(N)cc2)s1`, the result was inactive.
For `O=C(OCc1ccccc1)c1ccccc1`, the outcome was inactive.
Consider `CC(=O)OCC(COC(C)=O)OC(C)=O`, for which the outcome was inactive.
As for `O=C(O)CCCCC1CCSS1` (configuration not stated), the outcome was inactive.
Regarding `Nc1nc(N)nc(NC2CC2)n1`, the result was inactive.
Turning to `CO/N=C(/C(=O)N[C@@H]1C(=O)N2C(C(=O)O)=C(COC(N)=O)CS[C@H]12)c1ccco1`, the result was inactive.
`CC(=O)c1ccc(S(=O)(=O)NC(=O)NC2CCCCC2)cc1`: the result was inactive.
Regarding `O=C(O)c1cc(=O)[nH]c(=O)[nH]1`, the outcome was inactive.
In the case of `Nc1ccc(S(N)(=O)=O)cc1`, the result was inactive.
As for `COc1c2occc2cc2ccc(=O)oc12`, the result was inactive.
The same measure, in the same setting: for `CCc1cc(C(N)=S)ccn1` the value was “inactive”; for `CN=C(NC#N)NCCSCc1nc[nH]c1C`, “inactive”; for `Cc1noc(NS(=O)(=O)c2ccc(N)cc2)c1C`, “inactive”.
Consider `C=CCc1ccc(O)c(OC)c1`, for which the result was inactive.
As for `NC(=O)N1c2ccccc2C=Cc2ccccc21`, the outcome was inactive.
Still for that read-out and setting: the entry for `CC(C)Cc1ccc(C(C)C(=O)O)cc1` (configuration not stated) is “inactive”; for `COP(=S)(OC)SCN1C(=O)c2ccccc2C1=O` it is “inactive”.
On to `CCCCOC(=O)c1ccc(N)cc1`, for which the result was inactive.
For the compound `Cc1ccc(C(C)C)c(O)c1`, the outcome was inactive.
`NNC(=O)c1ccncc1`: the result was inactive.
For `O=C1c2ccccc2C(=O)c2ccccc21`, the outcome was inactive.
`NCCNCCNCCN`: the outcome was inactive.
On to `NC(=O)c1ccccc1O`, for which the result was inactive.
Still for that read-out and setting: the entry for `Nc1ccc(C(=O)O)cc1` is “inactive”.
On to `Cc1cc(O)cc(C)c1Cl`, for which the outcome was inactive.
Regarding `COc1ccc(O)cc1`, the outcome was inactive.
As for `[N-]=[N+]=CC(=O)OC[C@H](N)C(=O)O`, the outcome was inactive.
In the case of `C[C@]1(O)CC[C@H]2[C@@H]3CCC4=CC(=O)CC[C@]4(C)[C@@]3(F)[C@@H](O)C[C@@]21C`, the outcome was inactive.
Regarding `Clc1ccc(C(c2ccc(Cl)cc2)C(Cl)(Cl)Cl)cc1`, the result was inactive.
On to `NCCNCCNCCNCCN`, for which the outcome was inactive.
With `Cc1c(C(=O)NCCO)[n+](=O)c2ccccc2n1[O-]`, the result was inactive.
In the case of `Cc1cc(=O)[nH]c(=S)[nH]1`, the result was inactive.
As to `CCCC(C)(COC(N)=O)COC(N)=O`, the result was inactive.

Test system in a further test: not listed separately
The test can be described thus: qHTS assay for small molecule antagonists of peroxisome proliferator-activated receptor delta signaling (AID 588535).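 Also: cells co-treated with a PPAR-delta agonist as stimulator during compound exposure.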 The conditions noted are these: HEK293T PPARd-UAS-bla, beta-lactamase FRET ratio, 18 h; 460 nm channel. The essentials:
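Cell-based beta-lactamase assay in antagonist mode: 4000 HEK293T PPAR-delta-UAS-bla cells per well, 5 hr preincubation then 18 hr compound incubation at 37 C. IC50 obtained by Hill equation fitting.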
Take `Nc1nc(N)nc(NC2CC2)n1`: the max response turned out to be 47%.
On the same count and under the same terms, for `Oc1ccc(Cl)cc1` the value was -18.6%; for `O=C1c2ccccc2C(=O)c2ccccc21`, 36.9%.
`Nc1ccccc1`: the max response amounted to 1.43%.
Regarding `[N-]=[N+]=CC(=O)OC[C@H](N)C(=O)O`, the max response worked out at 46.8%.
As to `C[C@]1(O)CC[C@H]2[C@@H]3CCC4=CC(=O)CC[C@]4(C)[C@@]3(F)[C@@H](O)C[C@@]21C`, the max response is -0.651%.
Still for that read-out and setting: the figure for `Clc1ccc(C(c2ccc(Cl)cc2)C(Cl)(Cl)Cl)cc1` is -51.4%; for `CCCC(C)(COC(N)=O)COC(N)=O` it is -25.1%.
